In PubChem BioAssay (Tox21):
Records with an inconclusive call do not appear. Where a call stands in place of a potency, no number is given. Calls of active or inactive are those of the source. Calls come from the whole dose curve; as a rule, active = well fitted cell-killing curve with a large enough effect in the repeat runs; inconclusive = weak or mixed curves, or effect the other way; inactive = flat fitted curve, though single readings scatter.

Experiment: cAMP Responsive Elements (CRE) small molecule agonists, cell-based qHTS assay: qHTS cell viability counter screen (AID 2060914);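 note: viability read after 3 h of compound exposure; nearly all actives have a fitted effect of over 50% in size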
Details: CRE-bla HEK293T viability, CellTiter-Glo luminescence, 5 h; series mostly up to 92.4 µM
Text: National Center for Advancing Translational Sciences [NCATS]
Division of Preclinical Innovation [DPI]
U.S. Environmental Protection Agency [EPA]
National Institutes of Environmental Health Sciences [NIEHS]
National Toxicology Program [NTP]
U.S. Food and Drug Administration [FDA]
CREB (cyclic-AMP Responsive Element Binding Protein) is a cellular transcription factor. It binds to certain DNA sequences called cAMP Responsive Elements (CRE) and regulates the transcription of the genes. […] This cell line can be used to find agonists/antagonists of the cyclic AMP signaling pathway. The activation of the report gene under culture conditions can be detected by fluorescence intensity. This cell line has been used to screen the Tox21 10K compound library to identify agonists that induce oxidative stress. The cytotoxicity of the Tox21 compound library against the CRE-bla cell line was tested in parallel by measuring the cell viability using CellTiter-Glo assay (Promega, Madison, WI) in the same wells.
Tox21 Assay Protocol Summary:
CRE-bla Hek 293T cells were suspended in assay medium (DMEM containing 10% dialyzed FBS, 0.1 mM NEAA, 1 mM sodium pyruvate and 25 mM HEPES) and dispensed at 2,000 cells/5 uL /well into 1536-well black wall/clear bottom plates using a Multidrop Combi (ThermoFisher Scientific, Waltham, MA) dispenser. After the assay plates were incubated at 37 C/5% CO2 for 18 hrs, 23 nL of compounds dissolved in DMSO, positive controls or DMSO only was transferred to the assay plate by a pintool workstation (Kalypsys, San Diego, CA). After the plates were incubated at 37 C/5% CO2 for 3 hrs, 1 uL of LiveBLAzer B/G FRET substrate (Invitrogen, Carlsbad, CA) was added to each well using Bioraptr Flying Reagent Dispenser (FRD, Aurora Discovery, San Diego, CA). The plates were incubated at room temperature for 2 h, then fluorescence intensities were measured using an Envision plate reader (PerkinElmer, Shelton, CT) at Excitation 405nm, Emission 460nm and 530nm. The % activity was determined from the ratio of 460nm/530nm. For cell viability readout that measures cytotoxicity, 4 uL /well of CellTiter-Glo reagent was added into the assay plates using Bioraptr FRD. After 30 min incubation at room temperature, the luminescence intensity in the assay plates was measured using a ViewLux (PerkinElmer, Shelton, CT) plate reader.
Potency is the fitted concentration of half-maximal effect.

SMILES	Potency
Brc1nc2ccccc2s1	inactive
C=C[Si](OCCOC)(OCCOC)OCCOC	inactive
NS(=O)(=O)c1cc2c(cc1C(F)(F)F)NC(Cc1ccccc1)NS2(=O)=O (stereo not given)	inactive
CC(C)(CO)CO	inactive
CC(C)C(OC(=O)c1ccccc1)C(C)(C)COC(=O)c1ccccc1 (stereo not given)	inactive
CC(=O)Oc1ccc([N+](=O)[O-])cc1CCl	inactive
ClCCOCCOCCCl	inactive
C=C(C)C(=O)OCCCCCCCCCCOC(=O)C(=C)C	inactive
CCCCCCc1ccc(N)cc1	inactive
FC(F)(F)/C(=N\OCC1OCCO1)c1ccc(Cl)cc1	inactive
CCCCC(CC)C(=O)OCCOCCOCCOCCOC(=O)C(CC)CCCC (stereo not given)	inactive
CC[C@@H]([C@H](C)O)n1ncn(-c2ccc(N3CCN(c4ccc(OC[C@@H]5CO[C@@](Cn6cncn6)(c6ccc(F)cc6F)C5)cc4)CC3)cc2)c1=O	26.6 µM (active)
CCCCCCCCCCc1ccccc1	inactive
NC(=O)NNc1ccccc1	inactive
CCN(CC)c1cccc(O)c1	inactive
CCCCCCCC[P+](CCCCCCCC)(CCCCCCCC)CCCCCCCC	21.6 µM (active)
NC1(c2ccc(-c3nc4ccn5c(=O)[nH]nc5c4cc3-c3ccccc3)cc2)CCC1	inactive
COC(=O)c1ccc(I)cc1S(=O)(=O)NC(=O)Nc1nc(C)nc(OC)n1	inactive
NS(=O)(=O)c1cc2c(cc1C(F)(F)F)NCNS2(=O)=O	inactive
CCC(=O)O[C@]1(C(=O)CCl)[C@@H](C)C[C@H]2[C@@H]3CCC4=CC(=O)C=C[C@]4(C)[C@@]3(F)[C@@H](O)C[C@@]21C	inactive

SMILES	Potency
C=C[Si](OC(C)=O)(OC(C)=O)OC(C)=O	inactive
CCCCCCCC[Si](OCC)(OCC)OCC	inactive
Cc1cc(=O)oc2cc(O)cc(O)c12	inactive
CCC(=O)Nc1ccc(O)cc1	inactive
FC(F)(F)C(F)(F)C(F)(F)C(F)(F)C(F)(F)C(F)(F)C(F)(F)C(F)(F)Br	inactive
CCOC(=O)c1ccc(OC(=O)CCCCCN=C(N)N)cc1	inactive
CC(C)CCOCCC(C)C	inactive
CC(C)NC(=O)NC(C)C	inactive
C[C@H](CCC(=O)O)[C@H]1CC[C@H]2[C@@H]3CC[C@@H]4C[C@H](O)CC[C@]4(C)[C@H]3C[C@H](O)[C@]12C	inactive
CC(C)(C)NSc1nc2ccccc2s1	inactive
COc1ccc2c(c1)c(CC(=O)OCC(=O)O)c(C)n2C(=O)c1ccc(Cl)cc1	inactive
CN1CC(=O)NC1=N	inactive
C/C=C/C=C/COC(=O)C(C)C	inactive
CCCCCCC=O	inactive
O=[Si]=O	inactive
CSc1cnccn1	inactive
C[C@]12CC[C@H]3C(=CCc4cc(O)ccc43)[C@@H]1CCC2=O	inactive
CC(C)OC(=O)OCOP(=O)(CO[C@H](C)Cn1cnc2c(N)ncnc21)OCOC(=O)OC(C)C	inactive
Cc1ccc(C(C)C)cc1	inactive
CCCC/C=C/CCCCO	inactive
